Assay outcomes from PubChem BioAssay.
Shown are actives, neighbours in structure and some others; about 2.2% of the full set was active somewhere.
Rce1 inh: inhibitors of yeast Ras-converting enzyme; Q03530; 0.27% of 290,000 active; yeast membranes, quenched prenylated peptide cleavage fluorescence; calls only;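 active = fall in fluorescence gain of 50% or more versus controls, with final raw signal at or below 3038400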;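 also: plate controls were neutral control wells for no effect and wells lacking membranes for full effect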
GC-A act: GC-A (human) enzyme activation. P16066. HEK293 GC-A cells, cGMP TR-FRET, EC30 ANP; 0% at EC30 ANP, 100% saturating ANP. activation, % at 10 µM. 0.14% of 370,000 active. AID 1671463; in the data active = activation above about 40%
PLC-gamma1 inh: PLC-gamma1 (human) inhibition, primary screen; P19174; purified PLC-gamma1, fluorogenic substrate, fluorescence; inhibition, % at 12.2 µM; 0.84% of 370,000 active; in the data active = inhibition above about 9.5%
PLC-beta3 inh: inhibitors of human phospholipase C beta3; Purified PLC-beta3, fluorogenic substrate, fluorescence; 0.18% of 370,000 active; inhibition, % at 12.2 µM; AID 720704;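 also: 0% = median of compound wells on plate and 100% = full blocker control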
Target sequence (Q01970 whole entry, looked up): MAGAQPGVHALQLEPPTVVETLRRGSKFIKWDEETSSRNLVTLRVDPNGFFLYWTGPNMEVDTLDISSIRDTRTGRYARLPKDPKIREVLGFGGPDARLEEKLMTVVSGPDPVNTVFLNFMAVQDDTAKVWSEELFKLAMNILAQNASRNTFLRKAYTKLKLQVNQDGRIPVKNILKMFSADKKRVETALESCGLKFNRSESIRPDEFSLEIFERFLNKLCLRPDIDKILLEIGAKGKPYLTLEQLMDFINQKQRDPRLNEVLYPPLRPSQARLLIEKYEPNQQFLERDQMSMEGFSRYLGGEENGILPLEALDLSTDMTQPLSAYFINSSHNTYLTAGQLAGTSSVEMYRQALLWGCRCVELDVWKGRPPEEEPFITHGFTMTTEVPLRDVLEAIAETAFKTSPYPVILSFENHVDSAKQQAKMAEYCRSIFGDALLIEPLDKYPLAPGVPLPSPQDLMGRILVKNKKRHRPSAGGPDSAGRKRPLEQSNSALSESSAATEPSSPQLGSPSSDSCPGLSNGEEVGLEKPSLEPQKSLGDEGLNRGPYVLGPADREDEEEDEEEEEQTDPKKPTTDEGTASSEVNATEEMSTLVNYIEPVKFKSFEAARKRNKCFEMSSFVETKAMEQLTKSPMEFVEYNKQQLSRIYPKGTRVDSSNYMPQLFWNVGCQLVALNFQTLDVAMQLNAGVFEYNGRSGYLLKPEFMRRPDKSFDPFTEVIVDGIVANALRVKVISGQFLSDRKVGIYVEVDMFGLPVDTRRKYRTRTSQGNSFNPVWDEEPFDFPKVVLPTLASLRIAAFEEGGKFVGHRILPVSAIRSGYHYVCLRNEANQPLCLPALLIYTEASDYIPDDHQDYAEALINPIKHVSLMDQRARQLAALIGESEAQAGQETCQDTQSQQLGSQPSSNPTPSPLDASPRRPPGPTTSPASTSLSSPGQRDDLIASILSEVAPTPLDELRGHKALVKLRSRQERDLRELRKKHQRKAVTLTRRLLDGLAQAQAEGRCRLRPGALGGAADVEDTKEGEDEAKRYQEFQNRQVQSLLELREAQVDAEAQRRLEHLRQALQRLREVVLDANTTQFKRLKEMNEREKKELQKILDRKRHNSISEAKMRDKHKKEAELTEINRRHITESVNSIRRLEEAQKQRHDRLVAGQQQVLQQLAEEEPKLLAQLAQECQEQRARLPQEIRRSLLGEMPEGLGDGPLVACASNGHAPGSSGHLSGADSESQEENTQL
NPR2 activator: GC-B (human) receptor activation; P20594; HEK293-GC-B cells, CNP EC30, cGMP TR-FRET; 0% at EC30 CNP, 100% saturating CNP; activation, % at 10 µM; 0.11% of 370,000 active; AID 1920062;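 active = activation at 10 µM reaching about 35% in either raw or pattern-adjusted values, limit read from the data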
PfM18AAP inh: PfM18AAP enzyme inhibition. recombinant PfM18AAP, H-Glu-NHMec fluorogenic cleavage. inhibition, % at 7.35 µM. 1.2% of 290,000 active;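 active = inhibition above the campaign mean inhibition over all tested compounds plus 3 SD, cut at about 28% in these data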;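 also: 0% = plate median of test compound wells and 100% = 2 mM ZnCl2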
PLCg1 ctr: PLC-gamma1 inhibition, counter-screen for PLC-beta3 hits; purified PLC-gamma1, fluorogenic substrate, fluorescence; 3.1% of 3,300 active; inhibition, % at 12.3 µM; shares compounds with PLC-gamma1 inh; AID 743258; in the data active = inhibition above about 9.5%
PLCb3 confirm: confirmation of human PLC-beta3 inhibitors; shares compounds with PLC-gamma1 inh; purified PLC-beta3, fluorogenic substrate fluorescence; inhibition, % at 12.3 µM; 1% of 3,300 active
The depositor's hits bear a star; i = inactive; . = not tested or not shown. Rule as the data show it, unless noted: active = inhibition above about 11%; inactive = the rest.

SMILES	Rce1 inh	GC-A act	PLC-gamma1 inh	PLC-beta3 inh	NPR2 activator	PfM18AAP inh	PLCg1 ctr	PLCb3 confirm
O=C1CCCN1c1ccc(S(=O)(=O)Oc2cccc(Cl)c2)cc1[N+](=O)[O-]	i	-7.4	9.6*	3.2	3.6	-11.1	-3.1	3.8
Cc1cc(S(=O)(=O)Nc2ccc(C(=O)N3CCN(C(=O)c4ccco4)CC3)cc2)ccc1F	i	-2.0	11.5*	3.8	-7.5	-3.7	5.3	3.8
COc1ccc(CS(=O)(=O)c2ncn[nH]2)cc1	i	4.0	36.8*	5.7	5.7	-3.7	20.3*	-3.2
Cc1cc(C)nc(N(C#N)Cc2ccc(Cl)cc2)n1	i	-9.1	-3.4	-7.4	-5.4	6.3	.	.
COC(=O)[C@H](C(C)C)N(CCCc1cn(Cc2ccccc2)nn1)S(=O)(=O)c1ccccc1Br	.	-1.0	0.8	3.7	7.9	.	.	.
c1ccc(CN2CCN(C(c3ccccc3)c3ccccc3)CC2)cc1	i	-16.0	10.7*	1.2	-18.1	-1.0	-5.4	2.1
CC(C)(C)OC(=O)N1CCN(C(=O)c2[nH]cnc2C(=O)N[C@@H](Cc2ccccc2)C(=O)OCc2ccccc2)CC1	i	-0.3	1.5	-1.4	-1.2	-4.7	.	.
O=C1CC(O)C(Cc2ccccc2)N1 (stereo not drawn)	.	2.0	8.8	-2.4	2.7	.	.	.
CC12C=CC(C)(C3C(=O)NC(=O)C31)C1C3C(=O)NC(=O)C3C12 (stereo not drawn)	.	1.8	3.3	4.9	-1.9	.	.	.
CCc1ccc(NS(=O)(=O)c2ccc3c(c2)CCN3C(=O)CCC(=O)O)cc1	i	-6.1	10.0*	0.1	1.8	-0.5	-6.0	-4.7
C(=C\c1ccccc1)/C=N/n1cnnc1	i	-0.8	10.3*	-2.5	-4.0	9.1	7.8	3.6
Cc1cnnc2c1-c1no[n+]([O-])c1CC2	i	-1.1	12.9*	9.0	1.8	-6.9	-0.3	1.8
Brc1ccc(-c2nn3c(-c4ccccc4)nnc3s2)cc1	.	3.5	1.9	-2.2	-0.3	.	.	.
C#CCCN([C@@H](CC(C)C)C(=O)OC)S(=O)(=O)c1ccc(F)cc1Br	.	-7.7	3.5	1.0	-1.6	.	.	.
Nc1ccc2cc3ccc(N)cc3nc2c1	.	-33.8	i	i	-21.2	.	.	.
CCOC(=O)CC[C@H]1CC[C@]2(CCCN(C(=O)C(C)(C)C)C2)O1	.	2.0	0.9	4.3	5.5	.	.	.
CCOC(=O)c1c(C)oc2cc(Br)c(OC)cc12	i	-8.1	9.8*	1.4	-8.8	-2.2	-4.1	-4.1
O=C(Nc1cccc(F)c1)C1CCN(c2nnnn2-c2ccccc2)CC1	i	-4.1	4.3	-0.1	-5.1	-8.3	.	.
COC(=O)C(C(=O)OC)[C@H]1C=C[C@@H](C(=O)NS(=O)(=O)c2ccc(C)cc2)N(C(C)=O)C1	.	1.0	80.7*	-0.3	6.5	.	76.5*	-4.2
COc1ccccc1/C=C1/C(=O)N(c2ccccc2)N=C1C	i	14.9	28.0*	0.3	-3.9	14.4	-7.1	-2.9
Cn1c(CNc2cccc(Cl)c2)nnc1SCC(=O)OC1CCCCC1	i	-3.6	-1.2	-3.7	-4.4	0.8	.	.
N#Cc1cccc(NC(=O)OCCCN2CCC3(CCCCC3)C2=O)c1	.	-2.0	0.3	-0.5	-4.2	.	.	.
COc1ccc(CNC(=O)C(=O)NCC(c2ccco2)N2CCOCC2)cc1 (stereo not drawn)	i	5.3	10.0*	2.8	1.3	-1.1	-5.3	-2.5
Cc1ccc(-n2c(SCC(=O)Nc3ccc(S(=O)(=O)Nc4cc(C)nc(C)n4)cc3)nnc2-c2cccs2)cc1	.	2.9	-1.9	-2.9	-5.4	.	.	.
CCOc1ccc2nc(SCC(=O)NCc3ccc4c(c3)OCO4)[nH]c2c1	i	-0.6	13.2*	6.0	-4.9	1.9	0.4	-18.5
SMILES	Rce1 inh	GC-A act	PLC-gamma1 inh	PLC-beta3 inh	NPR2 activator	PfM18AAP inh	PLCg1 ctr	PLCb3 confirm
CSc1ccc(NC(N)=S)cc1	i	4.2	1.2	-9.4	4.3	0.1	.	.
COc1ccc(C(=O)N[C@H](C(=O)NCC2CCCCC2)C(C)C)cc1	i	-3.3	11.7*	1.7	4.0	-1.1	-12.2	-9.9
COC(=O)[C@]12C[C@H](CC(=O)NCc3cccs3)C(=O)N(Cc3cccc4ccccc34)C1=C[C@H](COCc1ccccc1)O[C@@H]2C	.	-1.9	3.9	-2.5	-7.2	.	.	.
COc1ccc(CNc2nc3c(c(=O)n(Cc4ccc(Cl)cc4)c(=O)n3C)n2C)cc1	i	1.6	10.2*	2.7	14.9	-0.9	-0.4	-6.1
O=C(Nc1cccc(F)c1)O[C@@H]1CC[C@@]23CCCN2C(=O)CCC[C@H]3C1	.	-0.3	-2.6	0.0	-0.1	.	.	.
N#Cc1c(NC(=O)C2CC(c3ccccc3O)=NO2)sc2c1CCC2 (stereo not drawn)	i	1.2	14.1*	0.1	-7.0	-3.2	-3.7	-2.0
COc1cccc(CNC(=O)CN2CCCc3ccccc32)c1OC	.	-1.0	-3.6	-0.2	-9.1	.	.	.
CCOc1ccc(NC(=O)C2CCN(c3nnnn3-c3ccccc3)CC2)cc1	i	-2.3	10.1*	5.2	-5.2	-2.9	-6.9	-3.2
C[C@H]1[C@H](c2ccccc2)Oc2cccc(NCCc3ccccc3)c2S(=O)(=O)N1Cc1cccc(F)c1	.	1.4	-0.3	2.1	-1.8	.	.	.
CN(C)c1ncnc2c1ncn2[C@H]1CN(CCN2CCOCC2)C[C@@H](CO)O1	.	-2.0	10.7*	5.6	1.3	.	0.2	-0.1
COc1ccc(CNCCc2ccc(Cl)cc2)cc1OCc1ccccc1	i	.	.	.	.	0.2	.	.
CCc1ccc(OCC(=O)Nc2ccc3c(c2)OCCO3)cc1	i	5.0	9.5*	-1.3	-1.4	-7.2	-5.5	-4.1
CN1CCC(N[C@@H](Cc2ccccc2)C(=O)NCC(c2ccccc2)c2ccccc2)(C(=O)NC2CCCCC2)CC1	.	-26.2	12.4*	9.1	-18.3	.	-1.1	1.3
C=CCNCC(=O)N1N=C(c2ccc3ccccc3c2)CC1c1ccc(OC)cc1 (stereo not drawn)	i	-7.0	-8.2	-19.3	-6.1	7.9	.	.
C/C=C/C=C/C(=O)N1C[C@H](C)N(C)C[C@H]1C	.	2.4	0.6	-3.0	7.9	.	.	.
COc1ccc(OC)c(NC(=O)COC(=O)Cc2ccc(-c3ccccc3)cc2)c1	i	0.8	14.3*	1.1	0.4	-6.6	-8.0	-5.7
COc1cc(C(=O)NCCCCc2ccccc2)cc(OC)c1OC	i	1.1	0.5	-5.4	-2.3	-16.5	.	.
COC(=O)[C@]12CCCCC=C1N(Cc1ccc(OC)cc1)C(=O)[C@@H]2CC(=O)NCc1ccccc1	.	1.2	2.6	2.5	3.0	.	.	.
Cc1cccc(NS(=O)(=O)c2ccc3c(c2)Cc2cc(S(=O)(=O)Nc4cccc(C)c4C)ccc2-3)c1C	.	4.4	10.3*	3.6	0.9	1.2	-6.8	-1.6
CC(C)(C)NC(=O)c1cc(-c2ccccc2)n[nH]1	i	1.5	5.4	2.1	0.9	-7.2	.	.
